Most compounds without a hit are left out; they make up all but 8.7% or so of the library.
HP1b chromo inh – HTS for Inhibitors of HP1-beta Chromodomain Interactions with Methylated Histone Tails. Chromobox protein homolog 1 (Homo sapiens), P83916. AlphaScreen HP1-beta / biotin-H3K9me3 peptide binding. Potency, µM (series often up to 114 µM), for the others: at the highest dose activity change, negative = inhibition, usual class: inhibitors. 0.56% of 390,000 active; further: nearly all actives have a fitted effect of over 70% in size
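Compound inhibition of the preformed complex between 50 nM HP1-beta and 50 nM biotinylated H3K9me3 peptide was read by AlphaScreen. Buffer was PBS pH 7.4 with 0.01% Tween-20. Incubations ran 30 min at room temperature, with 10 ug/mL donor/acceptor beads.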
JMJD2A Tudor inh – qHTS Assay for Inhibitors of JMJD2A-Tudor Domain | Lysine-specific demethylase 4A (Homo sapiens), O75164 | AlphaScreen JMJD2A-Tudor / H3K4me3 peptide binding | Potency, µM (top dose mostly 114 µM), without a hit: at the highest dose activity change, negative = inhibition, most hits filed as inhibitors | 4.4% of 390,000 active; further: on the % scale 0 is the no-effect control and ±100 the full control effect; nearly all actives have a fitted effect of over 50% in size
Sfp inh – qHTS Assay for Inhibitors of Bacillus subtilis Sfp phosphopantetheinyl transferase (PPTase); Biochemical Sfp PPTase activity, qHTS; Potency, µM, without a hit: largest response in the series, negative = inhibition, usual class: inhibitors; 3.5% of 310,000 active;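 further: the enzyme is Sfp with the accession as filed and its product quenches rhodamine fluorescence; 0% = enzyme reaction without inhibitor and -100% = no enzyme wells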
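Fluorescence-quenching assay with 15 nM Sfp, 5 uM rhodamine-CoA and 12.5 uM BHQ-2-labelled ybbR peptide in pH 7.6 Hepes/MgCl2 buffer. Enzyme was pre-incubated with compound for 15 min at room temperature. Rate was taken from the 30-min fluorescence change (525/598 nm).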
G9a inh – qHTS Assay for Inhibitors of Histone Lysine Methyltransferase G9a; Histone-lysine N-methyltransferase EHMT2 (Homo sapiens), Q96KQ7; G9a H3K9 monomethylation, AlphaScreen, 2 h; Potency, µM (series often up to 102 µM), without a hit: at the highest dose activity, negative = inhibition, actives largely listed as inhibitors; 8.8% of 350,000 active; further: on the % scale 0 is the no-effect control and ±100 the full control effect; nearly all actives have a fitted effect of over 75% in size
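Readings reflect AlphaScreen signal from monomethyl-H3K9 antibody detection. HMT at 20 nM; substrate b-H3K9 500 nM; cofactor SAM 20 uM; 2 h RT reaction; compounds tested as titrations in qHTS with 15 min preincubation.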
BAZ2B inh – qHTS Assay for Inhibitors of BAZ2B; Bromodomain adjacent to zinc finger domain protein 2B (Homo sapiens), Q9UIF8; AlphaScreen BAZ2B-H3K14Ac peptide displacement; 4.4% of 360,000 active; AID 504333, 2011; Potency, µM (doses to about 114 µM), without a hit: at the highest dose activity change, negative = inhibition, actives largely listed as inhibitors; further: on the % scale 0 is the no-effect control and ±100 the full control effect; nearly all actives have a fitted effect of over 60% in size
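AlphaScreen displacement: compounds (up to 110uM) incubated 30 min at room temperature with a preformed 50 nM BAZ2B/50 nM biotinylated H3K14Ac peptide complex in PBS pH 7.4 with Tween-20. Donor and acceptor beads at 10 ug/mL final added, 20 min light-protected before reading.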
12-LOX inh – Primary qHTS assay for inhibitors of human arachidonate 12S-lipoxygenase (ALOX12): Round 2. 1.1% of 580,000 active. purified 12hLO, xylenol orange hydroperoxide absorbance. Polyunsaturated fatty acid lipoxygenase ALOX12 (Homo sapiens), P18054. Potency, µM (series often up to 108 µM), inactives show at the highest dose activity change, negative = inhibition, hits mostly inhibitors; further: on the % scale 0 is the no-effect control and ±100 the full control effect
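Purified human 12hLO at 150 nM in 25 mM Hepes, 0.01% Triton X-100, pH 7.0, preincubated 15 min at room temperature with compound. Reaction started with 40 uM arachidonic acid, 30 min at room temperature. Hydroperoxide measured by Fe-xylenol orange, 573/405 nm absorbance ratio.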
Starred values were filed as active, the others as inactive; ? = inconclusive; . = not tested or not shown; [ ] = remark or other dose. The call rests on the fitted dose curve; in most records, active means well fitted curve in the direction sought with a large enough effect; inconclusive means small, poorly fitted or top-dose-only effect, or another doubt; inactive means no such curve, though single readings can be large; an effect the other way counts as inactive or inconclusive. Potency means the concentration at half of the fitted maximal effect.

SMILES | HP1b chromo inh | JMJD2A Tudor inh | Sfp inh | G9a inh | BAZ2B inh | 12-LOX inh
COc1cc(OC)cc(C(=O)NC(=S)Nc2ccc3[nH]c(=O)[nH]c3c2)c1 | 19.9% | -26.3% | 4.7% | 6.4% | 9.5% | ?
O=C1COc2ccc(-c3cn[nH]c3)nc2CN1Cc1ccccc1 | . | . | . | . | . | -4.2%[176 µM]
CCc1ccc(OCCOCC(O)CNC(C)CC)cc1 (stereo unspecified) | 35.6% | -5.1% | 5.4% | ? | -4.2% | 18.8%
Cc1noc(C)c1C(=O)Nc1cccc(S(=O)(=O)N2CCCCC2)c1 | 31.9% | 0.0% | . | 2.2%[59 µM] | -3.7% | 9.7%
Cn1c(N=Nc2ccc(N3CCOCC3)cc2)[n+](C)c2ccccc21 | ? | ? | ? | 17.8µM* | 12.6µM* | 62.2%
CCNC(=S)NNC(=O)CSc1nc2ccccc2n1C | 27.0% | 89.1µM* | -6.0% | . | -11.3% | 120.3%
CCCS(=O)(=O)N[C@@H]1CN(c2ncccn2)C[C@H]1CN(C)C | . | . | . | . | . | 49.4%
Cc1ccc(S(=O)(=O)NNC(=O)c2sccc2-n2cccc2)cc1 | -1.4% | ? | 16.9% | 10.3%[59 µM] | ? | 31.6µM*
CS(=O)(=O)Nc1ccc(N2CCN(c3ccc(C(F)(F)F)cn3)CC2)nc1 | 38.0% | -8.0% | 6.1% | 15.0% | -1.6% | 14.7%
O=[N+]([O-])c1cccc(-c2cc3ccccc3[nH]2)c1 | 20.7% | -28.9% | 14.6% | 2.4% | -24.1% | 7.5%
COC[C@@H]1CN(C(=O)c2cc3ccc(OC)cc3[nH]2)C[C@H]1C(N)=O | . | . | . | . | . | -6.6%
CC(C)OC(=O)c1nn2c(C(F)(F)F)cc(-c3ccco3)nc2c1Cl | 27.4% | -3.6% | 5.8% | ? | -6.3% | 0.0%
C[C@H]1CN(S(=O)(=O)c2ccccc2)C[C@@H]1c1nc(-c2ccncc2)no1 | . | . | . | . | . | 28.2%
CC(=NNS(=O)(=O)c1ccc(C)cc1)c1ccncc1 | . | . | . | . | . | -13.2%
CC(Oc1ccc(Br)cc1)c1nc2c3ccccc3nc(=S)n2[nH]1 (stereo unspecified) | 10.4% | -20.3% | -18.7% | 49.0%[59 µM] | -21.3% | 3.55µM*
CCn1c(SCc2cc(OC)c(Br)cc2OC)nc2cc(S(N)(=O)=O)ccc21 | . | . | . | . | . | -54.0%
CCC1C(=O)N(c2nc(C)cc(C)n2)N=C1C (stereo unspecified) | 31.2% | 11.2µM* | 56.2µM* | 20µM* | ? | 26.1%
Cc1cccc(C)c1NC(=O)CSc1nnc(NC(=O)c2ccccc2C(=O)O)s1 | 12.3% | -2.0% | 16.8% | 50.1µM* | -14.9% | ?
CCOc1ccccc1NC(=S)N1CCN(c2ccc(O)cc2)CC1 | -11.3% | ? | -19.1% | 35.5µM* | -14.3% | -21.8%
Oc1ccccc1/C=N/Nc1cccc2cccnc12 | 60.5% | -21.3% | ? | -8.8%[0.0925 µM] | 9.6% | 0.0%
CC(C)C[C@@H](CNCC(=O)[C@H](C)NC(=O)c1[nH]cnc1C(=O)N[C@@H](C)CN)NC(=O)c1nc[nH]c1C(=O)N[C@@H](CC(=O)O)C(=O)O | ? | 79.4µM* | . | . | . | 6.3%
COc1ccc(NC(=O)CSc2nccn2Cc2ccccc2)c(OC)c1 | -3.8% | -26.5% | 5.3% | 44.7µM* | ? | 277.5%
CN1CCN(Cc2ccc(Nc3ncc(-c4cncnc4)c4c3OCC4)cc2)CC1 | . | . | . | . | . | -0.1%[176 µM]
CN(CC(=O)Nc1ccccc1Cl)C(=O)c1ccc(Cl)c(S(=O)(=O)N2CCCCCC2)c1 | 15.5%[57 µM] | -9.0% | . | . | . | -15.2%

Bioassay records from PubChem.
